# Bioassay records deposited in PubChem by National Center for Advancing Translational Sciences (NCATS).
# Compounds with a hit are over-represented: about 4.3% of the library has one in this group of screens.
# uPA generation: qHTS for Inhibitors of Cell Surface uPA Generation; Potency, µM (top dose mostly 38.3 µM), for the others: at the highest dose activity change, negative = inhibition, actives largely listed as inhibitors; cell surface uPA generation assay, qHTS; 0.31% of 330,000 active; active means well fitted inhibition curve with a large enough effect; inconclusive means small, poorly fitted or top-dose-only effect; inactive means no such curve, though single readings can be large or run the other way; tested in mouse RAW 264.7 cells; further: potency means the concentration at half of the fitted maximal effect; on the % scale 0 is the no-effect control and ±100 the full control effect; nearly all actives have a fitted effect of over 55% in size
# MCF10A rerep: A quantitative high throughput screen for small molecules that induce DNA re-replication in MCF 10a normal breast cells | MCF 10A DNA re-replication, Hoechst nuclear intensity, 48 h | Potency, µM (top dose mostly 46.1 µM), inactives show at the highest dose activity, positive = re-replication, usual class: activators | 2.9% of 350,000 active; further: potency means the concentration at half of the fitted maximal effect; % of control where 0% means no effect; nearly all actives have a fitted effect of over 50% in size
# Giardia killer: Small Molecules that selectively kill Giardia lamblia: qHTS; 0.15% of 340,000 active; activity change, % at 7.66 µM, hits read low; AID 540267, 2011; Giardia lamblia trophozoite viability; in the data active means activity change below about -80%; inconclusive means between about -30% and that limit;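 further: parasites exposed to compound for two days anaerobically before the ATP read; on the % scale 0 is the no-effect control and ±100 the full control effect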
#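 Compounds were tested on trophozoites seeded at 100 cells/well and held 48 hrs at 37 deg C anaerobically. An ATP-based luminescent kit measured the remaining live cells.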
# SW480 rereplic: A quantitative high throughput screen for small molecules that induce DNA re-replication in SW480 colon adenocarcinoma cells | Potency, µM (doses to about 46.1 µM), for inactives: at the highest dose re-replication activation, usual class: activators | 1.8% of 340,000 active | SW480 DNA re-replication, Hoechst DNA content imaging, 48 h | AID 624297, 2012; further: potency means the concentration at half of the fitted maximal effect; % of control where 0% means no effect; nearly all actives have a fitted effect of over 55% in size
#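 Compounds, transferred as 23 nL by pin tool, were incubated with cells for 48 hr; DNA content per nucleus was then quantified by Hoechst staining and fluorescence plate imaging.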
# Starred values were filed as active, the others as inactive; ? = inconclusive; . = not tested or not shown. Unless noted, the call rests on the fitted dose curve; in most records, active means well fitted activation curve with a large enough effect; inconclusive means small, poorly fitted or top-dose-only effect; inactive means no such curve, though single readings can be large or run the other way.
SMILES,uPA generation,MCF10A rerep,Giardia killer,SW480 rereplic
COc1ccc(CCn2c(=S)[nH]c(=O)c3[nH]cnc32)cc1OC,.,.,-2.9,.
COc1ccccc1NC(=O)c1ccc(NC(=O)COC(=O)c2cccnc2Cl)cc1,2.6%,-4.7%,-12.2,0.8%
COc1cc(C2C3=C(COC3=O)Oc3cc4c(cc32)OCO4)cc(OC)c1OC(C)=O (stereo unspecified),-10.0%,?,?,0.13µM*
Cc1ccnc(NC(=O)c2cccc(NC(=O)CC3SC(N4CCCCC4)=NC3=O)c2)c1 (stereo unspecified),4.0%,6.9%,-8.9,-1.7%
Cc1ccc(NC(=O)Cn2c(=O)ccn(Cc3ccccc3)c2=O)cc1S(=O)(=O)N1CCOCC1,-3.0%,8.8%,-15.9,-7.5%
COC(=O)Cn1c(=O)c2c(n(Cc3ccccc3)c1=O)N/C(=C/c1ccc(OC)cc1)C2=O,4.0%,18.4µM*,17.8,20.6µM*
COc1ccc(OC)c(CN2CCC(C(=O)N3CCOCC3)CC2)c1,0.1%,?,-10.0,0.517µM*
O=C(CCS(=O)(=O)c1ccccc1)N(CCCN1CCOCC1)c1nc2c(F)cccc2s1,?,13µM*,1.5,23.1µM*
CCN(C[C@H]1N[C@@](Cc2ccccc2)(C(=O)OC)[C@H]2C(=O)N(Cc3ccccc3)C(=O)[C@@H]12)C(=O)Nc1ccc(Cl)cc1,?,?,-4.4,18.4µM*
COc1ccc(CCN2C(=O)CN(Cc3ccccc3)CC2=O)cc1OC,-0.4%,3.7%,1.4,-4.0%
Cc1ccc(C(=O)Nc2ccc3c(c2)OCCO3)c(Cl)c1,?,-5.8%,-82.8*,10.4%
CC1CCN(CC(=O)Nc2ccccc2Sc2ccccc2)CC1,5.0%,14.6µM*,0.6,?
COc1ccc(/C=C2\SC(=N)N(c3nccs3)C2=O)cc1OC,-11.2%,10.3µM*,-15.8,11.6µM*
N=c1c(C(=O)NCc2ccc3c(c2)OCO3)cc2c(=O)n3ccccc3nc2n1Cc1cccnc1,7.4%,15.1%,-1.9,15.1%
c1ccc2[nH]ccc2c1,.,-3.9%,.,-4.1%
COc1cccc(C(=O)Nc2nc(-c3ccc4c(c3)OCO4)cs2)c1,-1.3%,16.4µM*,0.1,11.1%
CCOC(=O)c1[nH]c(C)c(C(=O)OCC(=O)N2CCc3ccccc32)c1C,.,23.1µM*,14.5,-1.2%
CCC(C)(C)C(=O)O[C@H]1C[C@@H](C)C=C2C=C[C@H](C)[C@H](CC[C@@H]3C[C@@H](O)CC(=O)O3)[C@H]21,?,-38.3%,-9.7,?
COC(=O)[C@@]1(Cc2ccccc2)[C@H]2C(=O)N(C)C(=O)[C@H]2[C@H]2CN=C(SCc3ccc(C#N)cc3)N21,-17.7%,-15.4%,19.7,3.66µM*
CCCC(=O)Nc1ncnc2c1ncn2C1OC2COP(=O)(O)OC2C1OC(=O)CCC (stereo unspecified),.,0.4%,.,-1.4%
COc1ccc(N(CC(=O)NCCSCc2ccccc2Cl)S(C)(=O)=O)cc1Cl,-12.0%,19.0%,-9.1,-7.4%
O=C(NC(=S)Nc1ccccc1OC(F)F)c1ccc2c(c1)OCO2,0.6%,8.7%,-21.7,-1.2%
CCCNC(=S)N1CCC(C(=O)c2ccc(Cl)cc2)CC1,-3.1%,-0.2%,21.5,7.31µM*
CC(C)=CCC/C(C)=C/CNC(=O)C[C@H]1C[C@H](C(=O)N(C(C)C)C(C)C)[C@@]2(C)c3[nH]c4cc(CCC(=O)N(C)C)ccc4c3CCN2C1=O,?,?,17.7,4.4%
CCOC(=O)/C=C/C(=O)OCC(=O)Nc1ccc(C)cc1,-9.9%,?,-14.9,14.3%
SMILES,uPA generation,MCF10A rerep,Giardia killer,SW480 rereplic
Nc1nc2sc3c(c2cc1C(=O)N1CCOCC1)CCCC3,2.7%,16.6%,-17.3,2.1%
COc1ccc(/C=N\NC(=O)c2cc(O)c(O)c(O)c2)cc1COc1ccc(C(=O)OCC(C)C)cc1,-14.7%,41.3%,?,-7.8%
Cc1ccc(Nc2c(-c3ccc(N4CCOCC4)cc3)nc3ncccn23)cc1C,3.4%,?,-5.7,23.1µM*
O=c1c(Br)ccc(Br)cc1Br,-10.8%,?,0.9,?
C=CCNC(=S)N/N=C/c1ccc(OCc2ccccc2Cl)cc1,.,?,13.1,7.31µM*
Cc1ccc(S(=O)(=O)Nc2ccccc2C=Nc2cccc(C)c2C)cc1,-1.0%,?,-10.0,3.6%
COc1cccc(NC(=O)c2sc3nc(N4CCOCC4)c4c(c3c2N)CCCC4)c1,?,2.31µM*,6.2,8.4%
